Test results reported in the supplement of paper PMC4166925.
± gives the standard deviation of the averaged measurements. Over roughly 33,000 sequences, “E-score (dimensionless, -0.5 to 0.5)” has its median near -0.046; the highest 2% begin near 0.36. What follows is part of a selection rich in the highest values, with near analogues and random picks from the rest.

test system: T1, SpTbr T-box DNA-binding domain (GST fusion); experiment: PBM E-score of 8-mer (E-score (dimensionless, -0.5 to 0.5)); Tbr is Tbrain of the sea star Patiria miniata (Pm) or the sea urchin Strongylocentrotus purpuratus (Sp); higher = stronger binding preference; settings: the construct has about 5 more residues each side
T1 sequence: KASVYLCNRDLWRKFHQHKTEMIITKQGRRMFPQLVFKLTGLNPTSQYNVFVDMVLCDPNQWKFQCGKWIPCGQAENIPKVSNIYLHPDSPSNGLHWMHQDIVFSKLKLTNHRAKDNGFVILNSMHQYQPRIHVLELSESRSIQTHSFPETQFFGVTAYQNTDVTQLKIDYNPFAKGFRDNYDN
In short: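 Primer extension turned Universal Agilent oligonucleotide arrays double-stranded. They were incubated with 200 nM protein in PBS (pH 7.5); the protein was a GST-fused Tbr T-box DNA-binding domain expressed in BL21 E. coli at 20 °C and purified on glutathione. Every ungapped 8-mer was scored from the scanned, quantified probe intensities, and the Universal PBM Analysis Suite gave each an enrichment E-score averaged over duplicate arrays.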

Sequence | PBM E-score of 8-mer
AGGTGGGA | 0.433 ± 0.0055
ACCGACAC | 0.373 ± 0.0082
CGTGTGGA | 0.306 ± 0.0073
ATATTAAA | -0.0775 ± 0.025
GATGTCCA | -0.22 ± 0.056
GTGTGTGA | 0.4221 ± 0.003
AATGTGGC | 0.219 ± 0.02
CCACCTAC | 0.248 ± 0.043
TCATCTCA | 0.0482 ± 0.019
CAAGGTGG | 0.311 ± 0.015
AAATGTGT | 0.435 ± 0.0081
ACACCATA | 0.231 ± 0.071
TCACGCGA | 0.3949 ± 0.0026
AGTCTACG | -0.209 ± 0.008
GTCGCACA | 0.3754 ± 0.0036
AGGTGGGG | 0.238 ± 0.056
ATGTCATA | -0.202 ± 0.0053
ACATAGGT | 0.221 ± 0.02
CCCGCACC | 0.311 ± 0.036
ATGACACG | 0.315 ± 0.035
AAGAAGTA | -0.119 ± 0.082
ATACAGAC | -0.0432 ± 0.019
CCTCACAG | 0.149 ± 0.032
AACACCCC | 0.39126 ± 9.9e-05

Sequence | PBM E-score of 8-mer
GCTTGCGA | 0.16 ± 0.0045
CCCGATAA | 0.0927 ± 0.11
CTCGCATC | 0.129 ± 0.052
AGGTCGAC | -0.00677 ± 0.036
ACTGTTAC | 0.168 ± 0.0045
GAACCTGC | -0.126 ± 0.13
CGATACCC | -0.00698 ± 0.068
TTCGCGAA | 0.3584 ± 0.0003
AACACTTG | 0.3953 ± 0.0019
AGAAGTAT | -0.0503 ± 0.0051
AGCATGGA | -0.0258 ± 0.071
AGGTGTTG | 0.482 ± 0.0055
ATATAGTC | -0.0444 ± 0.027
CGTTCGCA | 0.411 ± 0.0075
ACTTTCAA | 0.0855 ± 0.0062
AGCACCCC | 0.27 ± 0.036
CTGAACAC | -0.0318 ± 0.035
ATATGTCG | 0.139 ± 0.047
GATTTTGA | -0.0555 ± 0.0057
AGTTAGCG | 0.304 ± 0.0085
CTTCTGCA | 0.00227 ± 0.035
GTGGCAAA | 0.309 ± 0.024
CCAAGGCA | -0.112 ± 0.0028
AGAAGGTA | -0.167 ± 0.031

Sequence | PBM E-score of 8-mer
CAGCGTGG | -0.111 ± 0.012
AATTCGCG | 0.279 ± 0.02
ACACATCC | 0.388 ± 0.024
CGTGTCGC | 0.254 ± 0.045
CAAATGAG | -0.158 ± 0.037
AGTCCAGG | -0.396 ± 0.039
ATCAATCC | -0.172 ± 0.082
TCACCTGA | 0.3337 ± 0.0032
CCCCAGCC | -0.0674 ± 0.013
GCATAGAA | -0.126 ± 0.09
ATGTGAGG | 0.28 ± 0.041
AATCTCAC | 0.366 ± 0.016
ACGCGAAC | 0.276 ± 0.003
ACCGGTAC | -0.1754 ± 0.0017
CACCTACC | 0.394 ± 0.01
AATGTCAG | 0.0267 ± 0.006
TCATTGAA | -0.129 ± 0.0043
CGCGAGCA | 0.275 ± 0.036
GACCAAAA | -0.133 ± 0.0068
AGCTGTCG | 0.263 ± 0.013
AAGTGTAT | 0.0229 ± 0.032
CCAGCGCG | 0.0431 ± 0.073
GAGGTGCA | 0.338 ± 0.032
ATCGCGCC | 0.4021 ± 0.0011

Sequence | PBM E-score of 8-mer
CCGACACG | 0.253 ± 0.034
GGTGACAC | 0.4606 ± 0.0026
GACAGTGC | 0.152 ± 0.025
ACCTCACG | 0.239 ± 0.005
AGTGCGGA | 0.257 ± 0.023
GCTGTAAC | -0.0609 ± 0.029
AAAGTGTC | 0.39331 ± 0.00039
CAGGCTAC | -0.221 ± 0.014
TCGCGAGA | 0.367 ± 0.01
TGTGTTAA | 0.407 ± 0.011
AGAGGAGA | -0.116 ± 0.043
ACGCACCT | 0.366 ± 0.0075
CCTCAGAC | -0.204 ± 0.031
GGTTCAAA | -0.343 ± 0.0085
GGGACACC | 0.226 ± 0.042
AGCACCTC | 0.4014 ± 0.004
CTTAACAA | 0.243 ± 0.0056
CTGGGGAA | 0.00742 ± 0.052
AGATTCCG | -0.0246 ± 0.022
CACCACCA | 0.145 ± 0.0054
ACTAAATA | -0.131 ± 0.019
AAACTATG | -0.131 ± 0.049
ACTCGCTC | -0.0581 ± 0.083
CTCAAAAG | -0.147 ± 0.012
